Results: PubChem BioAssay (NCATS)
Inconclusive results are not listed. Active and inactive are the calls of the source. The call rests on the fitted dose curve; in most records, active means well fitted curve in the direction sought with a large enough effect; inconclusive means small, poorly fitted or top-dose-only effect, or another doubt; inactive means no such curve, though single readings can be large; an effect the other way counts as inactive or inconclusive.

Experiments:
[1] = molecular target: Single-stranded DNA cytosine deaminase (Homo sapiens) (UniProt Q9GZX7); test: Validation qHTS assay for inhibitors of Activation Induced Cytidine Deaminase (AID): AID signal (AID 1347429)
Chain of Single-stranded DNA cytosine deaminase (Homo sapiens) (Q9GZX7 whole entry, looked up): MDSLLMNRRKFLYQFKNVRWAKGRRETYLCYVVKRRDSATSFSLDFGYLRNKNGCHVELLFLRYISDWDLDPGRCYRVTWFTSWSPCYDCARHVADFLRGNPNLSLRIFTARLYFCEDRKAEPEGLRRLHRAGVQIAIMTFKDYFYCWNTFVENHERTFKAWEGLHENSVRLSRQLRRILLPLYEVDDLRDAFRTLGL
In short: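 AID+UDG coupled FRET deamination; cpds up to 114 uM final; DJC20/DJC23 substrate, 4 hr RT; NaOH stop, 30 min RT; read Ex 540/Em 590.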

[2] = Primary qHTS for inhibitors of La Crosse Virus (LACV) - induced cell death in SH-SY5Y cells (AID 1508616);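 further: top concentration of the series differs between compounds; higher means more rescue of cells from virus-induced death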
In short: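 Cytopathicity rescue screen: compounds pinned onto SH-SY5Y cells, which are then infected with LACV (MOI 0.01) and held 6 days at 37C. Percent activity is scaled between infected DMSO control and uninfected DMSO control.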

[3] = molecular target: Calcium and integrin-binding protein 1 (Homo sapiens) (UniProt Q99828); test: Validation qHTS for Identification of Calcium Integrin Binding protein 1 (CIB1) Competitor (AID 1508618)
Chain of Calcium and integrin-binding protein 1 (Homo sapiens) (Q99828 whole entry, looked up): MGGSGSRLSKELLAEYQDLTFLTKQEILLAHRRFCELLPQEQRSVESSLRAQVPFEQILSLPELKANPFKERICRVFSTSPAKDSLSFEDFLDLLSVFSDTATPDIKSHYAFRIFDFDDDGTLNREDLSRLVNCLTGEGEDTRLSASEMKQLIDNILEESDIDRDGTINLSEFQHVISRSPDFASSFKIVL
In short: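 CIB1-GST (1 uM final) in 5 mM HEPES pH 7.4, 125 mM NaCl, 5 mM CaCl2, 0.01% Tween20 was preincubated 15 min at room temperature with compound (up to 114 uM), then FITC-alphaIIb peptide (100 nM) added for 15 min; fluorescence polarization read.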

[4] = Primary qHTS for small molecule stabilizers of the endoplasmic reticulum resident proteome: Secreted ER Calcium Modulated Protein (SERCaMP) assay (AID 1508630)
In short: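 The SH-SY5Y reporter protocol was run at 3 concentrations up to 38.3 uM (primary) or 11 concentrations (follow-up): 16 h compound, 100 nM thapsigargin for 4 h, then extracellular luciferase luminescence.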

Papain (Carica papaya) = Papain (Carica papaya) (UniProt P00784); test: Primary qHTS assay for inhibitors of the protease papain (AID 1645873);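 further: papain turnover of Z-FR-AMC read as the AMC fluorescence gain over 10 min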; further: potency means the concentration at half of the fitted maximal effect
Chain of Papain (Carica papaya) (P00784 whole entry, looked up): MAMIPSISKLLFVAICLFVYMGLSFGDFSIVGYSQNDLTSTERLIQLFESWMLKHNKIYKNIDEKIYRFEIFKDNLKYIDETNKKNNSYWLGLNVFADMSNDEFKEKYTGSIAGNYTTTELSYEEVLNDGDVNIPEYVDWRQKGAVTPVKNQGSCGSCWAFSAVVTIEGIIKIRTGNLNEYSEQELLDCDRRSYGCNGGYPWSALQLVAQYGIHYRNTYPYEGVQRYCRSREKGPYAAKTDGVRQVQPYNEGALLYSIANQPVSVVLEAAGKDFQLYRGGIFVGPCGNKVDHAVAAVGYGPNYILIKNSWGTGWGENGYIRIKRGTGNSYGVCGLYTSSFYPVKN

Measured: Potency

COc1ccc(-c2ccc(N)[n+](CCCC(=O)O)n2)cc1
inactive: [1] | [2] | [3] | [4] | Papain (Carica papaya)

CCCOC(=O)c1c(-c2ccccc2)nc(CC)c(C(=O)SCC)c1CCC
inactive: [1] | [2] | [3] | [4] | Papain (Carica papaya)

CC(N)=O
inactive: [1] | [2] | [3] | [4] | Papain (Carica papaya)

CSC(=N)N
inactive: [1] | [2] | [3] | [4] | Papain (Carica papaya)

N[C@H]1CONC1=O
inactive: [1] | [2] | [3] | [4] | Papain (Carica papaya)

CC(O)C(O)[C@H]1CNc2nc(N)[nH]c(=O)c2N1 (stereo not given in full)
active: Papain (Carica papaya) 25.1 µM
inactive: [1] | [2] | [3] | [4]

O=C(O)c1cccnc1C(=O)O
inactive: [1] | [2] | [3] | [4] | Papain (Carica papaya)

CCCn1c(=O)c2c(ncn2C)n(CCC)c1=O
inactive: [1] | [2] | [3] | [4] | Papain (Carica papaya)

C=CCN1CCc2cc(O)c(O)cc2C(c2ccccc2)C1 (stereo not given)
inactive: [1] | [2] | [3] | [4] | Papain (Carica papaya)

Nc1ncnc2c1ncn2C1CCCC1
inactive: [1] | [2] | [3] | [4] | Papain (Carica papaya)

CC(C)NCC(O)COc1ccc(CC(N)=O)cc1 (stereo not given)
inactive: [1] | [2] | [3] | [4] | Papain (Carica papaya)

CC(N)(Cc1ccc(O)cc1)C(=O)O (stereo not given)
inactive: [1] | [2] | [3] | [4] | Papain (Carica papaya)

NC(N)=[N+]1CCc2ccccc2C1
inactive: [1] | [2] | [3] | [4] | Papain (Carica papaya)

C=CCN1CCc2c(cc(O)c(O)c2Br)[C@@H](c2ccccc2)C1
inactive: [1] | [2] | [3] | [4] | Papain (Carica papaya)

O=C(O)C1CCCNC1 (stereo not given)
inactive: [1] | [2] | [3] | [4] | Papain (Carica papaya)

CCN(CC)CCOC(=O)c1cc(Cl)c(N)cc1OC
inactive: [1] | [2] | [3] | [4] | Papain (Carica papaya)

O=C(O)C1CN(CCCP(=O)(O)O)CCN1 (stereo not given)
inactive: [1] | [2] | [3] | [4] | Papain (Carica papaya)

Cc1ccc([N+](=O)[O-])cc1S(=O)(=O)N(C)C
inactive: [1] | [2] | [3] | [4] | Papain (Carica papaya)

CCCc1c(-c2ccc(O)cc2)nn(-c2ccc(O)cc2)c1-c1ccc(O)cc1
inactive: [1] | [2] | [3] | [4] | Papain (Carica papaya)

O=C(c1ccc2c(c1)OCCO2)N1CCCCC1
inactive: [1] | [2] | [3] | [4] | Papain (Carica papaya)

N[C@@H](CCCC(=O)O)C(=O)O
inactive: [1] | [2] | [3] | [4] | Papain (Carica papaya)

COc1ccc(C(=O)NCc2cccnc2)cc1C(=O)NCc1cccnc1
inactive: [1] | [2] | [3] | [4] | Papain (Carica papaya)

c1ccc2c(c1)CCC[C@H]2Nc1nc2ccccc2[nH]1
inactive: [1] | [2] | [3] | [4] | Papain (Carica papaya)

NCCCCN=C(N)N
inactive: [1] | [2] | [3] | [4] | Papain (Carica papaya)

OCC1NCC(O)C(O)C1O (stereo not given)
inactive: [1] | [2] | [3] | [4] | Papain (Carica papaya)

CC(C)C[C@H](NC(=O)[C@H](O)[C@H](N)Cc1ccccc1)C(=O)O
inactive: [1] | [2] | [3] | [4] | Papain (Carica papaya)

CC(=O)/C(C)=N/O
inactive: [1] | [2] | [3] | [4]
active: Papain (Carica papaya) 2 µM

C[N+](C)(C)CC=O
inactive: [1] | [2] | [3] | [4] | Papain (Carica papaya)

CC(=O)[C@H]1CCC2C3CC=C4C[C@@H](OS(=O)(=O)O)CC[C@]4(C)C3CC[C@@]21C (stereo not given in full)
inactive: [1] | [2] | [3] | [4]
active: Papain (Carica papaya) 28.2 µM

c1ccc2nc(C3=NCCN3)ccc2c1
inactive: [1] | [2] | [3] | [4] | Papain (Carica papaya)

OC[C@H]1O[C@@H](n2cnc3cncnc32)[C@H](O)[C@@H]1O
inactive: [1] | [2] | [3] | [4] | Papain (Carica papaya)

Oc1cc2c(cc1O)C(c1ccccc1)CNCC2 (stereo not given)
inactive: [1] | [2] | [3] | [4] | Papain (Carica papaya)

O=C1Nc2ccc(I)cc2/C1=C/c1cc(Br)c(O)c(Br)c1
inactive: [1] | [2] | [3] | [4] | Papain (Carica papaya)

NC[C@@H]1O[C@H](c2ccccc2)Cc2c1ccc(O)c2O
inactive: [1] | [2] | [3] | [4] | Papain (Carica papaya)

N[C@@H](CS(=O)O)C(=O)O
inactive: [1] | [2] | [3] | [4] | Papain (Carica papaya)

CC(C)Cn1c(=O)n(C)c(=O)c2[nH]cnc21
inactive: [1] | [2] | [3] | [4] | Papain (Carica papaya)

NCCNS(=O)(=O)c1cccc2c(Cl)cccc12
inactive: [1] | [2] | [3] | [4] | Papain (Carica papaya)

CCCCOc1cc(CC2CNC(=O)N2)ccc1OC (stereo not given)
inactive: [1] | [2] | [3] | [4] | Papain (Carica papaya)

N=C(N)SCCc1cnc[nH]1
inactive: [1] | [2] | [3] | [4] | Papain (Carica papaya)

CC(C)(CO)Cc1cc(C(C)(C)C)c(O)c(C(C)(C)C)c1
inactive: [1] | [2] | [3] | [4] | Papain (Carica papaya)

CN[C@H](CC(=O)O)C(=O)O
inactive: [1] | [2] | [3] | [4] | Papain (Carica papaya)

C#CCn1c(=O)c2c(ncn2C)n(C)c1=O
inactive: [1] | [2] | [3] | [4] | Papain (Carica papaya)

CCN1C(=O)C=CC1=O
inactive: [1] | [2] | [3] | [4] | Papain (Carica papaya)

N[C@H](C(=O)O)c1cc(O)cc(O)c1
inactive: [1] | [2] | [3] | [4] | Papain (Carica papaya)

COC(=O)C(N)Cc1ccc(Cl)cc1 (stereo not given)
inactive: [1] | [2] | [3] | [4] | Papain (Carica papaya)

COc1cc([C@@H]2c3cc4c(cc3[C@H](O)C3COC(=O)[C@@H]32)OCO4)cc(OC)c1OC (stereo not given in full)
inactive: [1] | [2] | [3] | [4] | Papain (Carica papaya)

NCCCNCCCCNCCCN
inactive: [1] | [2] | [3] | [4] | Papain (Carica papaya)

O=c1[nH]ccc2c(O)cccc12
inactive: [1] | [2] | [3] | [4] | Papain (Carica papaya)

N[C@@H](Cc1ccc(F)cc1)C(=O)O
inactive: [1] | [2] | [3] | [4] | Papain (Carica papaya)

NC/C=C\C(=O)O
inactive: [1] | [2] | [3] | [4] | Papain (Carica papaya)

O=C(O)C1CCNCC1
inactive: [1] | [2] | [3] | [4] | Papain (Carica papaya)

CCCn1c(=O)c2[nH]c(-c3ccc(S(=O)(=O)O)cc3)nc2n(CCC)c1=O
inactive: [1] | [2] | [3] | [4]
active: Papain (Carica papaya) 25.1 µM

CC(=O)NNC(=O)N1Cc2ccccc2Oc2ccc(Cl)cc21
inactive: [1] | [2] | [3] | [4] | Papain (Carica papaya)

CSc1nc(N)c2ncn([C@@H]3O[C@H](COP(=O)(O)OP(=O)(O)O)C(O)[C@H]3O)c2n1 (stereo not given in full)
inactive: [1] | [2] | [3] | [4] | Papain (Carica papaya)

CCCn1c(=O)c(C)cn2nc(N)nc12
inactive: [1] | [2] | [3] | [4]
active: Papain (Carica papaya) 28.2 µM

Cc1nc2c(OCc3ccccc3)cccn2c1CC#N
inactive: [1] | [2] | [3] | [4] | Papain (Carica papaya)

COc1cc(N)c(Cl)cc1C(=O)OCCN1CCCCC1
inactive: [1] | [2] | [3] | [4] | Papain (Carica papaya)

CCn1c(=O)[nH]c2cc(Cl)c(Cl)cc21
inactive: [1] | [2] | [3] | [4] | Papain (Carica papaya)

CSC(N)=NCCC[C@H](N)C(=O)O
inactive: [1] | [2] | [3] | [4] | Papain (Carica papaya)

COc1cc(CNC(=O)CCCCCCC(C)C)ccc1O
inactive: [1] | [2] | [3] | [4] | Papain (Carica papaya)

NC(N)=N[C@@H](CCC(=O)O)C(=O)O
inactive: [1] | [2] | [3] | [4] | Papain (Carica papaya)

NC1C=CC=C(C(=O)O)C1 (stereo not given)
inactive: [1] | [2] | [3] | [4] | Papain (Carica papaya)

[Li+]
inactive: [1] | [2] | [3] | [4] | Papain (Carica papaya)

Oc1cc(O)c2c(c1)O[C@H](c1ccc(O)c(O)c1)[C@@H](O)C2
inactive: [1] | [2] | [3] | [4] | Papain (Carica papaya)

OC[C@H]1NC[C@@H](O)[C@@H]1O
inactive: [1] | [2] | [3] | [4] | Papain (Carica papaya)

NC1CONC1=O (stereo not given)
inactive: [1] | [2] | [3] | [4] | Papain (Carica papaya)

CN1CC(O)C(O)C(O)C1CO (stereo not given)
inactive: [1] | [2] | [3] | [4] | Papain (Carica papaya)

Nn1nnc2ccccc21
inactive: [1] | [2] | [3] | [4] | Papain (Carica papaya)

O=c1[nH]c2ccccc2c2ccccc12
inactive: [1] | [2] | [3] | [4] | Papain (Carica papaya)

COc1ccc2c(c1)CCC1C2CC[C@@]2(C)C1CC[C@@H]2NCCCCCCN1C(=O)C=CC1=O (stereo not given in full)
inactive: [1] | [2] | [3] | [4] | Papain (Carica papaya)

O=C(OCCN1CCOCC1)C1(c2ccccc2)CCCCC1
inactive: [1] | [2] | [3] | [4] | Papain (Carica papaya)

CC(N)(C(=O)O)c1ccc(C(=O)O)cc1 (stereo not given)
inactive: [1] | [2] | [3] | [4] | Papain (Carica papaya)

C=C(C)C1CC=C(C(=O)O)CC1 (stereo not given)
inactive: [1] | [2] | [3] | [4] | Papain (Carica papaya)

Nc1ncnc2c1ncn2C1CCCO1 (stereo not given)
inactive: [1] | [2] | [3] | [4] | Papain (Carica papaya)

COc1cc(C(O)C(=O)O)ccc1O (stereo not given)
inactive: [1] | [2] | [3] | [4] | Papain (Carica papaya)

COC1(C2=NCCN2)COc2ccccc2O1 (stereo not given)
inactive: [1] | [2] | [3] | [4] | Papain (Carica papaya)

Nc1ccc(CCNc2ncnc3c2ncn3C2OC(CO)C(O)C2O)cc1 (stereo not given)
inactive: [1] | [2] | [3] | [4] | Papain (Carica papaya)
